TDP1 inh: blocks human tyrosyl-DNA phosphodiesterase 1. Potency, µM (doses to about 130 µM), usual class: inhibitors. 0.28% of 350,000 active. recombinant TDP1, AlphaScreen DNA substrate cleavage. AID 485290. Q9NUW8; further: nearly all actives have a fitted effect of over 40% in size
Target sequence (Q9NUW8 whole entry, looked up): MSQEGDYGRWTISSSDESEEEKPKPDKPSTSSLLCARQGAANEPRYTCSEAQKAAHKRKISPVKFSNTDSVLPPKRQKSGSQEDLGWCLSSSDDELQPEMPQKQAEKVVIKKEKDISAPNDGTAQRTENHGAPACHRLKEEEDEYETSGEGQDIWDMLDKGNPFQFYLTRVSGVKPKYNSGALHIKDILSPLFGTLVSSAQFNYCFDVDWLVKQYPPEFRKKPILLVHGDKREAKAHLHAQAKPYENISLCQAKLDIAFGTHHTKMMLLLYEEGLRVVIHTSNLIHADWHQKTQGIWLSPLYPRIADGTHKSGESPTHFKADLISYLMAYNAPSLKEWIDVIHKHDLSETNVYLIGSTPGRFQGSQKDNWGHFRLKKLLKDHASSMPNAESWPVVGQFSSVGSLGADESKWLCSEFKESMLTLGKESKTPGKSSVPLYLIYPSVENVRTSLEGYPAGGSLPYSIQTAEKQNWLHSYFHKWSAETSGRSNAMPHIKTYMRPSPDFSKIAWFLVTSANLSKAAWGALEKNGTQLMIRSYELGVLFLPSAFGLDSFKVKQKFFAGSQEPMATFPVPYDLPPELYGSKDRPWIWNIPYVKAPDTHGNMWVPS
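Tdp1 1 nM final; 15 min RT w/ cpd; substrate 15 nM, 5 min; beads 10 ug/ml, 10 min; AlphaScreen read. Neg ctrl: no enzyme.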
Giardia kill: Giardia lamblia killing. Giardia lamblia trophozoite viability. activity change, % at 7.66 µM, hits read low. 0.15% of 340,000 active; in the data active means activity change below about -80%; inconclusive means between about -30% and that limit;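 further: parasites exposed to compound for two days anaerobically before the ATP read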
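Each well holds 100 Giardia trophozoites and compound. After two days (48 hrs) at 37 deg C in anaerobic conditions, ATP is quantified by luminescence.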
TDP1 cell CPT: DT40-hTDP1 cell growth loss with CPT; Potency, µM (highest dose often 46.2 µM), actives largely listed as inhibitors; 12% of 420,000 active; chicken DT40 Tdp1-/-;hTDP1 cells + 20 nM CPT, ATP luminescence, 48 h; AID 686979; further: nearly all actives have a fitted effect of over 55% in size
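Chicken DT40 Tdp1-/- cells stably complemented with human TDP1 were seeded at 400 cells/well in medium containing 20 nM camptothecin, exposed to pin-transferred compounds, and grown at 37 °C for at least 48 hr. Viability was read as ATP luminescence.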
ELG1 DNA repair: blocks ELG1-dependent DNA repair in HEK293T cells. HEK293T ELG1-luciferase reporter, luminescence, 16 h; DNA damage induced by 5-fluorouridine. Potency, µM (highest dose often 46.1 µM), actives largely listed as inhibitors. 2.3% of 330,000 active. AID 504467; further: nearly all actives have a fitted effect of over 55% in size
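5-Fluorouridine DNA damage + compound/DMSO, 2,000 cells/well, 16 h, 37 °C/5% CO2. ONE-Glo, 30 min RT, luminescence. Readout = decrease in reporter signal.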
TDP1 cell noCPT: qHTS for Inhibitors of human tyrosyl-DNA phosphodiesterase 1 (TDP1): qHTS in cells in absence of CPT; DT40 Tdp1-/- hTDP1 cells, no CPT, ATP luminescence, 48 h; Potency, µM (titrated, usually from 46.2 µM), hits mostly inhibitors; 15% of 420,000 active; further: nearly all actives have a fitted effect of over 55% in size
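Camptothecin absent (DMSO only). Human TDP1-complemented DT40 knockout cells, 400 cells/well, 37 °C for minimum 48 hr; ATP measured via CellTiter-Glo, 30 min dark incubation, luminescence.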
IL1B secr inh: blocks inflammasome-driven IL-1 beta release | AID 743279 | 4.7% of 360,000 active | THP-1 LPS/ATP IL-1B secretion, AlphaLISA, 16 h; active compounds read low | activity change, % at 57.5 µM; in the data active means activity change below about -50%; inconclusive means mostly about -30% to -49%
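Secreted IL-1B measured by AlphaLISA bead assay after 16 h compound exposure of THP-1 cells; compounds (final up to 57.5 uM) added 1 h before LPS (250 ng/mL) and ATP (1.25 mM) stimulation; lower signal means less secretion.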
Numbers stand for hits; [ ] = dose if it differs, or a comment. This is a sample that favours compounds with a hit; in the whole collection about 19% have one here. Unless noted, the call rests on the fitted dose curve; in most records, active means well fitted curve in the direction sought with a large enough effect; inconclusive means small, poorly fitted or top-dose-only effect, or another doubt; inactive means no such curve, though single readings can be large; an effect the other way counts as inactive or inconclusive.

Screening O=C(Cc1cccs1)NC1C(=O)N2C(C(=O)[O-])=C(C[n+]3ccccc3)CSC12 (centres undefined) returned TDP1 inh 2.24µM.
For C/C=C(/C)C(=O)O[C@H]1C[C@@]2(C)O[C@H]2[C@@H](OC(C)=O)C2(C)CC[C@@](O)(C(C)C)C12 (some centres undefined) the results were TDP1 inh inactive.
For COc1cccc2c1C(CO)N1C(C#N)C3CC(C(=O)O)C(C1C2)N3C (centres undefined) the results were Giardia kill inconclusive, TDP1 cell CPT 0.18µM, ELG1 DNA repair 0.33µM, TDP1 cell noCPT 0.21µM and IL1B secr inh -116.
N#Cc1ccc(Oc2cnccn2)cc1 was read as Giardia kill inactive, TDP1 cell CPT inactive, ELG1 DNA repair inactive, TDP1 cell noCPT inactive and IL1B secr inh inactive.
COc1ccc(-c2coc3cc(OC(C)=O)ccc3c2=S)cc1 was read as Giardia kill inactive, TDP1 cell CPT 26µM, TDP1 cell noCPT inconclusive and IL1B secr inh inactive.
For COc1cc2c(cc1OC)CN(Cc1cc(=O)oc3c(C)c(C)ccc13)CC2 the results were TDP1 inh inactive, Giardia kill inconclusive, TDP1 cell CPT inconclusive, ELG1 DNA repair inactive, TDP1 cell noCPT 21µM and IL1B secr inh inactive.
Screening CN1CCN(C(=O)c2ccc(N3CCCC3=O)cc2)CC1 returned TDP1 inh inactive, Giardia kill inactive, TDP1 cell CPT inactive, ELG1 DNA repair inactive, TDP1 cell noCPT inactive and IL1B secr inh inactive.
Screening COc1cc(C(=O)Nc2nnc(C3=COCCO3)o2)cc(OC)c1OC returned TDP1 inh inactive, Giardia kill inactive, TDP1 cell CPT inactive, ELG1 DNA repair inactive, TDP1 cell noCPT inactive and IL1B secr inh inactive.
O=C1NC(=S)S/C1=C\c1ccc2ccccc2c1 was read as Giardia kill inactive, TDP1 cell CPT inconclusive, ELG1 DNA repair inconclusive, TDP1 cell noCPT 21µM and IL1B secr inh inactive.
For CC(C)C(NC(=O)Nc1ccccc1)C(=O)Nc1cccc(S(=O)(=O)N(C)C)c1 (centres undefined) the results were TDP1 inh inactive, Giardia kill inactive, TDP1 cell CPT inactive, ELG1 DNA repair inactive, TDP1 cell noCPT inconclusive and IL1B secr inh inactive.
`Cc1ccc(CCNC(=O)C2CCCN(S(=O)(=O)c3ccc4c(c3)oc(=O)n4C)C2)cc1` (centres undefined) gave TDP1 inh inactive, TDP1 cell CPT inactive and TDP1 cell noCPT inactive.
For COc1cc(/C=C(/C#N)C(=O)Nc2ccc(C)cc2)ccc1Oc1nc(Cl)ncc1F the results were TDP1 inh inactive, Giardia kill inactive, TDP1 cell CPT 23.1µM, ELG1 DNA repair inactive, TDP1 cell noCPT 16.4µM and IL1B secr inh inactive.
Screening CC(C)c1nn2c(=O)cc(COC(=O)C3CCCCC3)nc2s1 returned TDP1 inh inactive, TDP1 cell CPT inactive and TDP1 cell noCPT inactive.
Screening C=CCn1c(C(CCCC)CC(O)COCC(C)C)n[nH]c1=S (centres undefined) returned TDP1 inh inactive, Giardia kill inactive, TDP1 cell CPT inactive, ELG1 DNA repair inactive, TDP1 cell noCPT inconclusive and IL1B secr inh inactive.
For CSCC[C@H](NC(=O)c1ccc(Cl)c([N+](=O)[O-])c1)c1nc2ccccc2[nH]1 the results were TDP1 inh inactive, Giardia kill inactive, TDP1 cell CPT inconclusive, ELG1 DNA repair inactive, TDP1 cell noCPT inconclusive and IL1B secr inh -102.
`CCOc1ccc(N2CC(C(=O)N3CCc4ccccc43)CC2=O)cc1` (centres undefined) gave TDP1 inh inactive, Giardia kill inactive, TDP1 cell CPT inactive, ELG1 DNA repair inactive, TDP1 cell noCPT inactive and IL1B secr inh inactive.
Screening CCOc1ccc(NC(=O)Cn2c(=O)n(Cc3ccccc3)c(=O)c3c4c(sc32)CN(C(C)=O)CC4)cc1 returned TDP1 inh inactive, TDP1 cell CPT inconclusive and TDP1 cell noCPT inconclusive.
`Cn1c(=O)n(Cc2ccccc2)c(=O)c2c1nc(NCC1CCCO1)n2Cc1ccccc1` (centres undefined) gave TDP1 inh inactive, Giardia kill inactive, TDP1 cell CPT inconclusive, ELG1 DNA repair 21µM, TDP1 cell noCPT inconclusive and IL1B secr inh inactive.
Screening O=C(Nc1ccc(-c2noc(-c3ccccc3F)n2)cc1)c1cccs1 returned TDP1 inh inactive, Giardia kill inactive, TDP1 cell CPT inconclusive, ELG1 DNA repair inconclusive, TDP1 cell noCPT inconclusive and IL1B secr inh inactive.
Screening Cc1cc(N2CCC(C(=O)Nc3ccc(Cl)cc3)CC2)n2nc(C)c(-c3ccc(Cl)cc3)c2n1 returned TDP1 inh inactive, TDP1 cell CPT inactive and TDP1 cell noCPT inactive.
`CC(C)CC(CSc1ccc(Br)cc1)N1CCN(CC(C)C)CCC1=O` (centres undefined) gave TDP1 inh inactive and Giardia kill inactive.
For CCc1ccc([C@@H]2CC=C(C(=O)O)[C@H](c3ccc(F)cc3)N2S(=O)(=O)c2ccc(C)cc2)cc1 the results were TDP1 inh inactive, Giardia kill inconclusive, TDP1 cell CPT inactive, ELG1 DNA repair inactive, TDP1 cell noCPT inactive and IL1B secr inh inactive.
Screening CCc1ccc(NC(=O)c2cc3c(=O)n(Cc4cccs4)ccc3nc2C)cc1 returned TDP1 inh inactive, TDP1 cell CPT 16.4µM and TDP1 cell noCPT 18.4µM.
`COc1ccc(NC(=O)c2ccco2)cc1NC(=O)COc1ccc(C)cc1C` gave TDP1 inh inactive, TDP1 cell CPT inconclusive and TDP1 cell noCPT inconclusive.
For N#CC(C#N)=Cc1cc2ccccc2nc1N1CCCCC1 the results were TDP1 inh inactive, Giardia kill inactive, TDP1 cell CPT 21µM, ELG1 DNA repair inactive, TDP1 cell noCPT 21µM and IL1B secr inh -104.
`O=C(Nc1ccccc1)Nc1ncc([N+](=O)[O-])s1` gave TDP1 inh inactive, Giardia kill inconclusive, TDP1 cell CPT 6.5µM, ELG1 DNA repair inconclusive, TDP1 cell noCPT 4.6µM and IL1B secr inh -87.
CCCc1cc(C(=O)N2CCCC(N3CCN(c4ccccc4C)CC3)C2)n(C)n1 (centres undefined) was read as TDP1 inh inactive, Giardia kill inactive, TDP1 cell CPT 16µM, ELG1 DNA repair inconclusive, TDP1 cell noCPT inconclusive and IL1B secr inh inactive.
Screening O=C1c2ccccc2C(=O)N1CCCCN(C(=O)c1cccc([N+](=O)[O-])c1)c1ccc(Cl)cc1 returned TDP1 inh inactive, Giardia kill inactive, TDP1 cell CPT 20.6µM, ELG1 DNA repair inconclusive, TDP1 cell noCPT 16.4µM and IL1B secr inh inactive.
For CCCCCCCCN1C(=O)[C@H](CC(=O)NCC23CC4CC(CC(C4)C2)C3)C[C@@]2(C(=O)OCC)CCC=C12 the results were TDP1 cell CPT inactive, TDP1 cell noCPT 16µM and IL1B secr inh inactive.
For O=C(Nc1ccc(F)cc1)c1ccc(Br)c(S(=O)(=O)N2CCOCC2)c1 the results were TDP1 inh inactive[0.0935 µM], Giardia kill inactive, TDP1 cell CPT inconclusive, ELG1 DNA repair 15µM, TDP1 cell noCPT inconclusive and IL1B secr inh inconclusive.
Screening NC(=O)CSc1nc2ccc(NC(=O)COc3ccccc3)cc2s1 returned TDP1 inh inactive, TDP1 cell CPT inconclusive and TDP1 cell noCPT 23.1µM.
Screening CCN1C(=O)N[C@@H](c2cccc(F)c2)C(C(C)=O)=C1C returned TDP1 inh inactive[12.3 µM], Giardia kill inactive, TDP1 cell CPT inactive, TDP1 cell noCPT inactive and IL1B secr inh inactive.
